Results as given in PubChem BioAssay (NCI).
Compounds without any hit were thinned out: in the full panel of roughly 79,000, 15% have a hit. Cut-off read from the data, not from the text of the source: active = growth inhibition above about 70%; inactive = the rest.

Key:
[1] = NCI Yeast Anticancer Drug Screen. Data for the rad50 strain (AID 155);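 note: 0% = growth of vehicle-only cultures of the same strain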; details: S. cerevisiae rad50 strain growth inhibition; at 50.0 µM; stronger effect = higher value
Procedure, shortened: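 Compounds were tested on a yeast strain with an engineered DNA damage repair alteration; the reported value is growth inhibition normalised to vehicle treatment.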

[2] = NCI Yeast Anticancer Drug Screen. Data for the mec2-1 strain (AID 157); details: S. cerevisiae mec2-1 strain, at 50.0 µM, stronger effect = higher value
Procedure, shortened: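 Each compound was tested on mec2-1 yeast, a strain altered in DNA damage repair or cell cycle control. Growth inhibition is reported relative to vehicle.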

[3] = NCI Yeast Anticancer Drug Screen. Data for the sgs1 mgt1 strain (AID 161);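 note: 0% = growth of cultures given vehicle only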; details: S. cerevisiae sgs1 mgt1 strain, at 50.0 µM, stronger effect = higher value
Procedure, shortened: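 Inhibition of yeast growth, normalised to vehicle-treated controls, is reported for a strain bearing genetic alterations in DNA damage repair.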

[4] = NCI Yeast Anticancer Drug Screen. Data for the cln2 rad14 strain (AID 165);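 note: 0% = growth equal to vehicle treated cultures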; details: S. cerevisiae cln2 rad14 strain, at 50.0 µM, stronger effect = higher value
Procedure, shortened: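 Test compounds were added to cln2 rad14 yeast cultures; inhibition of growth was then determined by comparison with vehicle treatment.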

[5] = NCI Yeast Anticancer Drug Screen. Data for the bub3 strain (AID 167); details: S. cerevisiae bub3 mutant strain, at 50.0 µM, stronger effect = higher value
Procedure, shortened: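 Growth of a checkpoint-deficient yeast mutant is measured after compound exposure. Values represent inhibition relative to vehicle.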

[6] = NCI Yeast Anticancer Drug Screen. Data for the mlh1 rad18 strain (AID 175); details: S. cerevisiae mlh1 rad18 strain growth inhibition; at 50.0 µM; stronger effect = higher value
Procedure, shortened: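 Inhibition values reflect reduced growth of mutant yeast versus vehicle-treated controls following compound exposure; the mutations affect DNA damage repair.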

Measured: growth inhibition

CCC(C)(C)c1ccc(OCCOC(C)=O)cc1
inactive: [1] 3.1% | [2] -11.8% | [3] 26.1% | [4] -13.7% | [5] 18.7% | [6] 23.1%

O=C1CCC(=O)N1CCc1cccc2ccccc12
inactive: [1] 5.45% | [2] -1.1% | [3] 30.4% | [4] 5.4% | [5] 2.4% | [6] -9.35%

CCOC(=O)c1ccc(C(=O)OCC)n1-c1cc2cc(c1)CSCc1cc(cc(-n3c(C(=O)OCC)ccc3C(=O)OCC)c1)CSC2
inactive: [1] -26.2% | [2] -30.1% | [3] -20.9% | [4] 16.6% | [5] -13.8% | [6] -5.15%

Cn1c(=O)c2[nH]c([N+](=O)[O-])nc2n(C)c1=O
inactive: [1] 23.4% | [2] -10% | [3] -0.3% | [4] 13.6% | [5] -20.1% | [6] 25.8%

CCOC(=O)C(Cc1ccc(Cl)cc1)(Cc1ccc(Cl)cc1)C(=O)OCC
inactive: [1] 0.75% | [2] -30.4% | [3] -18% | [4] 6.15% | [5] -15.8% | [6] -10.7%

C=CCCCCCCCCC(=O)OC
inactive: [1] -11.8% | [2] -17.9% | [3] 10.2% | [4] -10.5% | [5] -5.1% | [6] -31.4%

O=C(CN1CCOCC1)Nc1cccc(Cl)c1
inactive: [1] 0.5% | [2] -20.1% | [3] -2.6% | [4] -14.8% | [5] 58.3% | [6] -29.1%

Cc1cc2c(cc1Cl)SC(NNc1cnc3ccccc3n1)=NS2(=O)=O
inactive: [1] 23.3% | [2] 21.6% | [3] 35.7% | [4] 20.2% | [5] 19.1% | [6] 4.8%

CCS(=O)(=O)c1ccc(NC(=O)OCc2ccccc2)cc1
inactive: [1] 12.1% | [2] 23.4% | [3] 22.4% | [4] -4.4% | [5] 25.5% | [6] -2.4%

CN(C)Cc1[nH]c2ccccc2c1Sc1ccccc1
inactive: [1] 0.85% | [2] 2.4% | [3] 24.6% | [4] 6.2% | [5] -27.9% | [6] 30.8%

COC(=O)N/N=C(\C)CC(=O)Nc1ccc(Cl)cc1
inactive: [1] -22.9% | [2] -32.6% | [3] -28.2% | [4] -5.95% | [5] -27.2% | [6] -43.7%

N=C(N)n1ncc(Cl)c(Cl)c1=O
inactive: [1] 30.8% | [2] 36.2% | [3] 33.9% | [4] 30.4% | [5] 38.9% | [6] 41.5%

c1cc2cc(C3=NCCN3)[nH]c2cc1C1=NCCN1
inactive: [1] 12.8% | [2] 35.4% | [3] 29.1% | [4] 43.5% | [5] 18.6% | [6] 26.2%

COc1cc(C(=O)C/C(CCCC(=O)Nc2ccccc2[N+](=O)[O-])=N/NC(=O)c2cc3ccccc3cc2O)ccc1O
inactive: [1] 12.9% | [2] 28.1% | [3] -9.75% | [4] 23.3% | [5] 1.4% | [6] 7.85%

NNC(=O)CC(=O)Nc1ccc(S(=O)(=O)c2ccc(NC(=O)CC(=O)NN)cc2)cc1
inactive: [1] 16.6% | [2] 12.7% | [3] 18.6% | [4] 30.1% | [5] 25.4% | [6] -1%

C=CCCCCCCCCC(=O)Nc1cc2c3c(c1)CCCN3CCC2
inactive: [1] 6.95% | [2] 8.75% | [3] 1.1% | [4] -13.8% | [5] 10.6% | [6] 20.9%

c1cc(CCc2ccncc2)ccn1
inactive: [1] 21.9% | [2] -16.1% | [3] 2.5% | [4] 3.6% | [5] 1.3% | [6] 22.4%

Cc1cccc(C)c1NC(=O)C(=O)CC(=O)/C=C/c1ccccc1
inactive: [1] -14.5% | [2] -20.2% | [3] -30.6% | [4] 3.05% | [5] -23.1% | [6] -28.7%

O=c1c2cc3c(cc2[nH]c2ncccc12)OCO3
inactive: [1] -12.8% | [2] 0.65% | [3] 2.85% | [4] 13.8% | [5] -2.55% | [6] 26.3%

Oc1c2cccc1Cc1cccc3c1OCCOCCOCCOCCOc1c(cccc1Cc1cccc(c1O)C3)C2
inactive: [1] 9.1% | [2] 12.8% | [3] 9.45% | [4] 13.8% | [5] 12.4% | [6] -6.05%

C1CC2(CC3(C1)SCCS3)SCCS2
inactive: [1] -0.3% | [2] 7.2% | [3] -0.85% | [4] -12.3% | [5] 1.55% | [6] 0.05%

CCOC1CS(=O)(=O)CC(OCC)O1 (stereo not drawn)
inactive: [1] 3.35% | [2] 6.05% | [3] 4.9% | [4] -30.6% | [5] -8.35% | [6] 13.8%

COC(C)CC(=O)O (stereo not drawn)
inactive: [1] -25.8% | [2] -28.2% | [3] -37.2% | [4] -24.5% | [5] -13.2% | [6] -4.9%

CC1OC(c2ccc(Cl)cc2Cl)OC1C (stereo not drawn)
inactive: [1] 6.45% | [2] -0.9% | [3] 2.65% | [4] 0.7% | [5] 0.95% | [6] 1.5%

Cc1csc(NNC(N)=O)n1
inactive: [1] 1.65% | [2] -8.05% | [3] -63.5% | [4] -14% | [5] -42.9% | [6] -27.4%

NC(=O)CCC1CCCCN1 (stereo not drawn)
inactive: [1] 27.2% | [2] 18.8% | [3] 6.5% | [4] 5.7% | [5] 1.85% | [6] 2.2%

C[C@H]1CC[C@@H](C(C)(C)O)CC2=C1CC[C@@H]2C
inactive: [1] -0.2% | [2] -44.4% | [3] -13.2% | [4] 0.15% | [5] -10.6% | [6] -26.4%

CC(=O)N(C)c1cccc2ccccc12
inactive: [1] 17.9% | [2] -1.35% | [3] 9.85% | [4] -4.65% | [5] 6.75% | [6] 5.2%

O=C(NC(Nc1ccc(F)c(Cl)c1)(C(F)(F)F)C(F)(F)F)OCc1ccccc1
inactive: [1] -1.35% | [2] -1.05% | [3] -23.1% | [4] 3.1% | [5] -5.5% | [6] 24.3%

CCO/C=C1/N=C(c2ccc3ccccc3c2)OC1=O
inactive: [1] 35.9% | [2] 9.8% | [3] 13.3% | [4] -23.7% | [5] -32.2% | [6] 14%

CC(O)CSCC(C)O (stereo not drawn)
inactive: [1] 10.1% | [2] -4.2% | [3] -16.7% | [4] 12.4% | [5] -7.7% | [6] 3.05%

C[C@H](N)[C@@H](O)/C=C/c1ccccc1
inactive: [1] 8% | [2] -16.9% | [3] -0.05% | [4] -4.7% | [5] -9.7% | [6] -8.7%

CCOC(=O)CNc1ccccc1[N+](=O)[O-]
inactive: [1] -2.05% | [2] 5.8% | [3] -5.4% | [4] 12.3% | [5] 13.1% | [6] -3.75%

CN=C(NC(=S)N(C)C)N(C)C
inactive: [1] -4.3% | [2] -6.85% | [3] -9.4% | [4] -7.85% | [5] -14.1% | [6] 2.75%

COC(=O)/C=C/CCCC1CCCCC1
inactive: [1] -7.8% | [2] -3.85% | [3] 4.9% | [4] 0.45% | [5] -14.9% | [6] -13.9%

CCOC(=O)C(C#N)(CCC#N)CCC#N
inactive: [1] 26.3% | [2] 6.8% | [3] 9.05% | [4] -3.45% | [5] 9.4% | [6] 12.6%

Cn1c(=O)c2c(nc3sc4c(n32)C(=O)c2c(O)ccc(O)c2C4=O)n(C)c1=O
inactive: [1] 21.6% | [2] 30.2% | [3] 51.5% | [4] 55.2% | [5] 41% | [6] -7.2%

Oc1ccc2ccccc2c1C=NCCS
inactive: [1] 24.9% | [2] 6.25% | [3] 2.7% | [4] -25.6% | [5] -3.4% | [6] 3.15%
